Hit rate of the full screen: of about 290,000 compounds, about 3,500 (1.2%) were called active. The full list was thinned out, with actives kept by preference. A number with no mark means an inactive call.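 The calls were made as follows: active = inhibition above the campaign mean inhibition over all tested compounds plus 3 SD (cut at about 28% in these data); inactive = the rest.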

This assay deals with M18 aspartyl aminopeptidase (Plasmodium falciparum 3D7). Kind of assay: inhibition of P. falciparum M18 aminopeptidase – biochemical, QFRET, recombinant enzyme, primary screen (AID 1822).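 Also: 0% = plate median of test compound wells and 100% = 2 mM ZnCl2.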 The note with it: recombinant PfM18AAP, H-Glu-NHMec fluorogenic cleavage; at 7.35 µM; active compounds read high.
As a reminder, the inhibition is the relative decrease from the control value, in per cent. Turning to `Cc1cc(-c2n[nH]c(=S)n2/N=C/c2ccco2)n[nH]1`, the inhibition was 6.34%.
For `O=C(C[n+]1ccc2c(c1)nnn2-c1ccccc1)c1ccc(Cl)cc1`, the inhibition is 0%.
For the molecule `Cc1ccc(-c2n[nH]c(=S)n2/N=C/c2cc3c(cc2[N+](=O)[O-])OCO3)cc1`, the inhibition is 17.7%.
The figure for `CC(C)CN(CC(C)C)CC(O)CN(c1ccccc1)S(=O)(=O)c1ccccc1[N+](=O)[O-]` (stereo not drawn) is 2.89%; for `O=C(CSc1ncn[nH]1)Nc1nsc(-c2ccccc2)n1` it is 34.3% (active); for `Cc1ccnc(SCC(N)=O)n1` it is 3.17%.
On to `O=C(CSc1ncn[nH]1)Nc1nc(-c2cccc([N+](=O)[O-])c2)cs1`, for which the inhibition is 41.6% (active).
Under `O=C(CCn1nnc2ccccc21)OCC(=O)c1ccc([N+](=O)[O-])cc1` stands 21.8%.
Turning to `CCOC(=O)N1CCN(S(=O)(=O)c2ccc(Br)cc2)CC1`, the inhibition is -5.88%.
With `NC(=O)N/N=C\c1cccs1`, the inhibition was 1.75%.
The figure for `COc1ccc(S(=O)(=O)N2CCC(C(=O)NCCC(=O)NCc3cccc(OC)c3)CC2)cc1` is -4.58%; for `O=C(CSc1nc2cccnc2n1Cc1ccccc1)N1CCc2ccccc21` it is -2.92%.
Under `O=C(CN1CCN(c2ccc(O)cc2)CC1)Nc1ccc(-c2ccccc2)cc1` stands 42% (active); under `COc1cc(COCC(O)CN2CCN(Cc3ccc4c(c3)OCO4)CC2)cc(OC)c1OC` (stereo not drawn), 1.06%; under `Cc1ncc(CC(=O)n2cc(C(=O)c3cc(Cl)ccc3O)cn2)s1`, 29.3% (active).
The figure for `Cc1cc(C)n2nc(CNS(=O)(=O)c3c(F)c(F)c(F)c(F)c3F)nc2n1` is 2.95%; for `O=C1C2CCCN2C(=O)N1CCCCN1CCN(c2cccc(C(F)(F)F)c2)CC1` (stereo not drawn) it is -6.19%.
As to `Cc1nnc(SCC(=O)Nn2cnnc2)s1`, the inhibition was 41.6% (active).
For the molecule `COc1ccccc1C(=O)N(C1=NC(C)CS1)c1ccc(Cl)cc1` (stereo not drawn), the inhibition is -8.55%.
For the molecule `Cc1cc(C)nc(N/N=C/c2ccncc2)n1`, the inhibition was 11%.
Under `COc1ccc(OC)c2sc(NC(=O)C3COc4ccccc4O3)nc12` (stereo not drawn) stands -7.49%; under `COc1ccc(NC(=O)COc2ccc(C(=O)c3ccc(F)cc3)cc2)cc1S(N)(=O)=O`, -0.83%.
Consider `CCn1c(CSCc2c(Cl)cccc2Cl)n[nH]c1=S`, for which the inhibition was 14.7%.
Under `O=c1c2ccccc2[nH]c(=S)n1CCN1CCC(=C(c2ccc(F)cc2)c2ccc(F)cc2)CC1` stands -3.53%.
As for `Cc1cc(C)nc(NNC2=CC(=O)CC(C)(C)C2)n1`, the inhibition is 42.9% (active).
On to `CCOc1ccc2nc(NC(=O)c3cc([N+](=O)[O-])ccc3N3CCOCC3)sc2c1`, for which the inhibition was -2.3%.
As to `Cc1cccc(NC(=O)c2sc3nc(N4CCOCC4)c4c(c3c2N)CCCC4)c1`, the inhibition was 41% (active).
The figure for `Cc1ccc(-n2c(N)c(C(=O)N3CCOCC3)sc2=S)c(C)c1` is 4.98%; for `CCOC(=O)c1sc(/N=C/C2=C(O)CC(C)(C)CC2=O)c(C(=O)OCC)c1C` it is -7.73%.
In the case of `Nc1nc(SCC(=O)Nc2cc(C(F)(F)F)ccc2Cl)[nH]c(=O)c1NC(=O)c1ccco1`, the inhibition was 30.4% (active).
The figure for `COc1cc(/C=N/NC(=O)Cc2ccccc2)cc(OC)c1OC` is 0.54%; for `O=C(CSc1nc(Nc2ccccc2)nc(N2CCOCC2)n1)Nc1cc(Cl)ccc1O` it is 3.26%.
As to `C/C(=C\C(=O)c1cccnc1)Nc1ccc(C)c(C)c1`, the inhibition was 1.47%.
The figure for `O=S(=O)(c1ccc(Cl)cc1)N1CCCN(c2ccc(C(F)(F)F)cn2)CC1` is -1.37%.
Under `CCOc1cccc(/C=N/NC(=S)NCCN2CCOCC2)c1O` stands 37.6% (active); under `O=c1[nH]c2c(c(=O)n1Cc1ccccc1)CCC2`, -7.19%.
Consider `C#CCOc1ccc(/C=C2/C(=O)NN(c3ccccc3)C2=O)cc1OC`, for which the inhibition is 22%.
On to `COc1cc(Nc2nc3ccc(Cl)cc3n3cnnc23)cc(OC)c1OC`, for which the inhibition is -5.42%.
The figure for `Cc1cc(C)n(-c2ccc(NC(=O)C3CCCCN3C(=O)c3cccs3)cc2)n1` (stereo not drawn) is 10.7%; for `CC(=O)Nc1ccc(N2CCOCC2)c(C(=O)Nc2cccc(C)c2)c1` it is 4.11%; for `CN(c1ccc(O)cc1)c1nc(-c2cccnc2)cs1` it is 7.5%.
Take `CN1/C(=C\C=C2\N=C(c3ccc(F)cc3)OC2=O)C(C)(C)c2ccccc21`: the inhibition is -0.7%.
The figure for `O=C1c2cccc3c([N+](=O)[O-])ccc(c23)C(=O)N1CC1CCCO1` (stereo not drawn) is 4.32%.
Under `COc1c(O)ccc2c1CN1CCc3cc4c(cc3C1C2)OCO4` (stereo not drawn) stands 42.2% (active).
Under `O=c1cc(Cl)c2ccccc2n1-c1ccccc1` stands 1.05%.
As for `Cc1c(CN2CC[C@@H](N3CCN(c4ccccn4)CC3)[C@H](O)C2)[nH]c2ccc(F)cc12`, the inhibition is 9.87%.
In the case of `O=C(NCc1ccncc1)C1CCN(C(=O)c2cccc(Cl)c2)CC1`, the inhibition is -1.77%.
Regarding `O=S1(=O)CCOC[C@H](CC2CCCCC2)N1Cc1ccc(F)cc1`, the inhibition is -13.1%.
The figure for `O=C(N/N=C/c1c[nH]c2ccccc12)c1ccccc1O` is 9.89%.
The figure for `C=CCC1(CC=C)CCCN1C(=O)c1cc(COc2ccc(-n3cncn3)cc2)on1` is -14.1%; for `Cc1onc(-c2ccccc2)c1C(=O)NNC(=S)NC(=O)c1ccc(F)cc1` it is 38.2% (active); for `CN(CC(=O)NCCN1CCOCC1)S(=O)(=O)c1ccc(F)cc1` it is -0.36%.
Under `NNc1nc2c(Cl)cccc2s1` stands 28.1% (active); under `CCCCN1C(=O)C(C)=C(C)C1OCCc1ccc(OC)c(OC)c1` (stereo not drawn), -8.94%; under `O=CN1CCN(C(=O)c2ccc(Br)o2)CC1`, -0.01%.
For the molecule `COc1ccc(CCNC(=O)CN2C(=O)COc3ccc(S(=O)(=O)N4CCCC4)cc32)cc1OC`, the inhibition was 0.73%.
Regarding `Cc1nnc(N/N=C/c2ccccn2)[nH]c1=O`, the inhibition is 8.17%.
Under `CSCC[C@H](NC(=O)N1CCn2c1nc1ccccc12)C(=O)NC1CCCCC1` stands 2.15%.
Under `CC(C)(C)c1nnc(N/N=C/c2ccc(O)cc2)n(N)c1=O` stands 44.5% (active).
Take `Cc1ccc(Sc2cc(N3CCOCC3)nc(-c3ccccc3)n2)cc1`: the inhibition was 28.3% (active).
The figure for `O=C(CSc1n[nH]c(-c2cccnc2)n1)Nc1ccnc2ccccc12` is -2.9%; for `CCOc1ccc(OCC)c(NC(=O)CCS(=O)(=O)c2ccc(C)cc2)c1` it is -4.08%.
Under `COc1ccc(C(=O)CSc2nnc(COc3ccccc3)n2Cc2ccco2)cc1` stands -6.68%; under `O=C(CN1CCN(c2ccc(O)cc2)CC1)Nc1cc(S(=O)(=O)N2CCOCC2)ccc1Cl`, 30.2% (active); under `O=C1CC(c2ccccc2)=NN1c1ccc([N+](=O)[O-])cc1`, 0.8%.
On to `Cc1ccsc1/C=N/NC(=O)Cc1cc(=O)[nH][nH]1`, for which the inhibition was 1.38%.
Under `Cc1ccc(C)n1NC(=O)c1ccc([N+](=O)[O-])cc1` stands 3.79%; under `O=C(NCCS(=O)(=O)N1CCN(c2ccccc2F)CC1)c1ccc(Br)o1`, 0.95%; under `COc1ccc(/C=N/N=C2/C(=O)Nc3ccccc32)cc1O`, 30.7% (active).
On to `COc1cccc(CN2CCN(Cc3ccc4cccc(F)c4n3)CC2CCO)c1` (stereo not drawn), for which the inhibition was 2.05%.
Under `COc1ccc(-c2nonc2NC(=O)c2oc3ccc(F)cc3c2C)cc1OC` stands 2.64%.
The figure for `Cc1ccc(OCC(=O)Nc2ccc(C(=O)O)cc2NC(=O)COc2ccc(C)c(C)c2)cc1C` is 0.26%; for `S=C(Nc1cccnc1)Nc1ccccn1` it is 11.1%.
Under `S=c1[nH]nc(COc2ccccc2)n1-c1ccccc1` stands 19.1%.
For `O=C(COc1ccccc1Cl)Nc1ccc(C(=O)c2ccc(C(=O)O)cc2)cc1`, the inhibition was -8.1%.
Consider `Oc1ccc(/C=N/Nc2nc(-c3ccccc3F)nc3ccccc23)c(O)c1`, for which the inhibition was 18%.
Turning to `COc1cc(SC#N)ccc1N=Cc1c(C)[nH]n(-c2ccc(C)cc2)c1=O`, the inhibition is -5.1%.
As to `CCOc1ccc(S(=O)(=O)NCc2ccc3c(c2)OCO3)cc1C`, the inhibition is -10.2%.
Take `CCC(c1nnnn1C(C)(C)C)N(Cc1cc2cccc(C)c2n2nnnc12)C1CCCC1` (stereo not drawn): the inhibition is -1.66%.
For `O=C(c1cccc(-n2cccc2)c1)N1CCN(S(=O)(=O)c2ccc(F)cc2)CC1`, the inhibition was 14.4%.
As for `COc1ccccc1OCc1nc2ccccc2s1`, the inhibition is 2.93%.
Take `CC(OC(=O)c1ccc2noc(-c3ccccc3)c2c1)C(N)=O` (stereo not drawn): the inhibition is 31.9% (active).
On to `Cc1ccc(/C=N/NC(=S)Nc2cccc(S(=O)(=O)N(C)C)c2)o1`, for which the inhibition was 9.59%.
On to `O=C(Cn1nc([N+](=O)[O-])nc1Br)NC1CCCCC1`, for which the inhibition was 0.92%.
Under `O=C(N/N=C/c1ccc(O)c(O)c1)C1c2ccccc2Oc2ccccc21` stands 66.5% (active); under `Cc1occc1C(=O)N/N=C/c1ccc(-c2cccc([N+](=O)[O-])c2)o1`, 9.99%; under `COc1ccc(CNC(=O)CN(C(=O)c2csnn2)c2cnc3ccccc3c2)cc1`, 3.77%.
The figure for `COc1cc(CNCc2ccc3c(c2)OCO3)c([N+](=O)[O-])cc1OC` is 13.5%.
Under `COc1ccccc1-c1nnc(SCC(=O)Nc2ccccc2)o1` stands 17.1%; under `COc1ccc(C2/C(=C(/O)c3ccc4c(c3)CC(C)O4)C(=O)C(=O)N2Cc2ccncc2)cc1` (stereo not drawn), 16.6%; under `CC1CCN(C(=O)c2ccc3c(=O)n4c(nc3c2)CCCCC4)CC1`, -5.35%.
As for `CCOC(=O)C1CCCN(S(=O)(=O)c2ccc3c(c2)C(C)(C)C(=O)N3C)C1` (stereo not drawn), the inhibition was 7.85%.
Consider `CCCCN(CCCC)CCNC(=O)CN1C(=O)COc2ccc(S(=O)(=O)N3CCOCC3)cc21`, for which the inhibition was 7.53%.

The record behind these values is PubChem BioAssay AID1822 (The Scripps Research Institute Molecular Screening Center, 2009).
